# Experimental data published in PubChem BioAssay AID504847 (National Center for Advancing Translational Sciences (NCATS), 2011).
# The whole screen tested about 400,000 compounds, of which about 3,700 (0.93%) were called active. Not shown: some 3% with an inconclusive outcome. Calls come from the whole dose curve; as a rule, active = well fitted inhibition curve with a large enough effect; inconclusive = small, poorly fitted or top-dose-only effect, or another doubt; inactive = no such curve, though single readings can be large or run the other way. What follows is part of a selection rich in actives, with near analogues and random picks from the rest.
# Target: Vitamin D3 receptor (Homo sapiens) (UniProt P11473)
# Sequence (P11473 whole entry, looked up): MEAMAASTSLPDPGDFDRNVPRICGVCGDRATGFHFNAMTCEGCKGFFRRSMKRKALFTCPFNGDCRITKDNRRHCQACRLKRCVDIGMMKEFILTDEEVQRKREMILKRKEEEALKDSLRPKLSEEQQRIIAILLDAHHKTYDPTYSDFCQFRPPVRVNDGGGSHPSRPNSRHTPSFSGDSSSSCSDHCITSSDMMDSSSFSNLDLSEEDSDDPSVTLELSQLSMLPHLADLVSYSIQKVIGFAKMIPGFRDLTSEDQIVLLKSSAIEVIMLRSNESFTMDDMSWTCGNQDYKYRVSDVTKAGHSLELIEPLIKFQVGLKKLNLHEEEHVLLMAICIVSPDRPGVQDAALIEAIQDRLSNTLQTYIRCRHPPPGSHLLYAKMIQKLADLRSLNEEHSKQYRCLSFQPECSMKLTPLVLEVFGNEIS
# Assay: Inhibitors of the vitamin D receptor (VDR): qHTS
# Details: VDR-SRC2-3 peptide fluorescence polarization, 2 h; max response, negative = inhibition: active compounds read low
# Outline: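 FP read-out; VDR + SRC2-3 coactivator peptide; 23 nl compound by pintool; 2 h RT incubation; reagents held at 4 deg C, protected from light.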
# % is set by controls: 0 for no effect and ±100 for the full control effect; potency is the fitted concentration of half-maximal effect.
Compound,"max response, negative = inhibition",Potency
COc1ccc(Cn2ccn(Cc3cccc(OC)c3)c(=O)c2=O)cc1,6.97% (inactive),
CSc1nc(C)cc(SC(C(C)=O)C(=O)Nc2ccccc2)n1 (stereo unspecified),,79.4 µM (active)
c1ccc2c(C[n+]3csc4ccccc43)cccc2c1,,44.7 µM (active)
Cc1nn(-c2ccc(N3CCCCC3)nn2)c(C)c1CCC(=O)NCc1ccc(F)cc1,11.6% (inactive),
CCc1ccc(NC(=O)c2cc(S(=O)(=O)N3CCCC(C)C3)cn2C)cc1 (stereo unspecified),9.47% (inactive),
O=C(O)c1ccc(CSc2nc3cccnc3n2Cc2cccc(F)c2)cc1,9.37% (inactive),
O=C(Nc1ccccc1-c1ccccc1)c1cccs1,,70.8 µM (active)
O=c1cc2nc(-c3ccccc3)nc(SCCOc3ccc(Cl)cc3)n2[nH]1,11.1% (inactive),
COc1ccc(NS(=O)(=O)c2ccc(N3CCOCC3)c(NC(=O)/C=C/C(=O)O)c2)cc1,1.49% (inactive),
O=C1C(Cl)=C(Oc2ccccc2)C(=O)c2ccccc21,,7.08 µM (active)
Cc1ccc(NC(=O)CN2CCC(C(N)=O)CC2)cc1[N+](=O)[O-],-4.1% (inactive),
CCCCOc1ccc(Cn2c(=O)oc3ccc(C)cc32)cc1OC,-6.99% (inactive),
Cc1ccc(OC(=O)CCC(=O)Nc2ccc(Br)cc2)cc1,4.03% (inactive),
CCN1CCC(O)(/C=C/c2ccc(C)cc2)C(C(=O)/C=C/c2ccc(C)cc2)C1 (stereo unspecified),,25.1 µM (active)
CC1CN(Cc2ccco2)C(=S)N(c2ccccc2)C1=O (stereo unspecified),8.1% (inactive),
O=C(NCCCO)C(=O)Nc1c2c(nn1-c1ccccc1)CSC2,5.32% (inactive),
Cc1cccc(CSc2nc3ccncc3n2CC(=O)N(C)C2CCCCC2)c1,-0.866% (inactive),
CCOc1ccc(-c2cc3nc(C4CCN(C(=O)OC(C)(C)C)CC4)c(C(=O)Nc4ccc(C(=O)OC)cc4)cn3n2)cc1,-12.8% (inactive),
Cc1c(C(=O)Nc2cccc(Cl)c2)oc2ccc(S(=O)(=O)N3CCOCC3)cc12,-9.71% (inactive),
Nc1ncc(S(=O)(=O)Nc2ccc(OC(F)(F)F)cc2)cn1,5.75% (inactive),
CCOc1ccc(S(=O)(=O)Nc2ccc3oc4c(c3c2)CC(C)CC4)cc1 (stereo unspecified),-17.2% (inactive),
Cc1ccc2ccc3c(c2n1)NS(=O)(=O)c1ccccc1-3,-4.3% (inactive),
COc1ccc(NC(=O)CCCc2nnc3n(CCC(C)C)c(=O)c4sccc4n23)c(OC)c1,-1.71% (inactive),
CN1CCN2c3ccccc3Cc3ccccc3[C@@H]2C1,-7.22% (inactive),
CCOc1cc(C(=S)N2CCOCC2)ccc1O,,79.4 µM (active)
COc1ccc(C2Nc3ccc(NC(=O)COC(C)=O)cc3C(=O)N2Cc2ccccc2)cc1COc1ccc(NC(C)=O)cc1 (stereo unspecified),-2.53% (inactive),
